Source: PubChem
VP16 counter: Gal4-VP16 reporter inhibition counter-screen; Drosophila S2 Gal4-VP16 UAS-luciferase, luminescence, 20 h; Potency, µM (doses to about 53.6 µM), actives largely listed as inhibitors; hit rate 3.5% among 310,000; AID 2546;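 note: Gal4-VP16 expression switched on by copper sulfate through the metallothionein promoter; nearly all actives have a fitted effect of over 50% in size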
ELG1 repair inh: inhibitors of ELG1-dependent DNA repair in HEK293T cells. HEK293T ELG1-luciferase reporter, luminescence, 16 h; DNA damage induced by 5-fluorouridine. Potency, µM (titrated, usually from 46.1 µM), actives largely listed as inhibitors. hit rate 2.3% among 330,000. AID 504467; note: nearly all actives have a fitted effect of over 55% in size
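Quantitative HTS, concentration-response format. 2,000 cells/well co-treated with 5-fluorouridine and compound, 16 hr in 5% CO2 at 37 °C; ONE-Glo luminescence read after 30 min.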
TDP1 cell noCPT: qHTS for Inhibitors of human tyrosyl-DNA phosphodiesterase 1 (TDP1): qHTS in cells in absence of CPT; DT40 Tdp1-/- hTDP1 cells, no CPT, ATP luminescence, 48 h; Potency, µM (highest dose often 46.2 µM), most hits filed as inhibitors; hit rate 15% among 420,000; AID 686978, 2013; note: nearly all actives have a fitted effect of over 55% in size
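Compound effects on proliferation are scored in DT40 Tdp1-/-;hTDP1 cells in the absence of CPT. ATP levels (CellTiter-Glo luminescence) are recorded after a ≥48 hr, 37 °C incubation.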
TDP1 cell CPT: DT40-hTDP1 cell growth loss with CPT. chicken DT40 Tdp1-/-;hTDP1 cells + 20 nM CPT, ATP luminescence, 48 h. Potency, µM (doses to about 46.2 µM), actives largely listed as inhibitors. hit rate 12% among 420,000. AID 686979; note: nearly all actives have a fitted effect of over 55% in size
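Chicken DT40 Tdp1-/- cells complemented with human TDP1, 400 cells/well, exposed to compounds plus 20 nM camptothecin for at least 48 h at 37 C; viability read as ATP content by CellTiter-Glo luminescence.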
RORg inh: blocks mouse ROR gamma transcriptional activity | P51450 | hit rate 5.4% among 310,000 | Drosophila S2 Gal4-RORgamma UAS-luciferase reporter, 20 h | Potency, µM (highest dose often 53.6 µM), most hits filed as inhibitors; note: nearly all actives have a fitted effect of over 60% in size
Target sequence (P51450 whole entry, looked up, the tested form may be a part): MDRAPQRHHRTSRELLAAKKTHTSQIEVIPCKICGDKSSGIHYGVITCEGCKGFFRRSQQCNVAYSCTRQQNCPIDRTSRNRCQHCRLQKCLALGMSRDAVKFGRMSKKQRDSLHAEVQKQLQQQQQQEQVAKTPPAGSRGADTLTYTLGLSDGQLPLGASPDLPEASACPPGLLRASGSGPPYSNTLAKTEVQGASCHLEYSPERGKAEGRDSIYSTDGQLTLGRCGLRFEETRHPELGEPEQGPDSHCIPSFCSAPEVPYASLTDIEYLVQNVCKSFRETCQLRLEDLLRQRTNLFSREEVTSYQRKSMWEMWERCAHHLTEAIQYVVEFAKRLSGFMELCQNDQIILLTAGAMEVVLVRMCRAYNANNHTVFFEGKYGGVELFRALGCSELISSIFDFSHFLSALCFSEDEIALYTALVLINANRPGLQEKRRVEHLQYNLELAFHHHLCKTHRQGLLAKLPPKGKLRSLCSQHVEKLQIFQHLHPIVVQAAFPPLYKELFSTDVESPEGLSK
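Drosophila S2 cells stably expressing Gal4-DBD/mouse RORγ fusion under metallothionein promoter plus UAS-luciferase; compound 1 h, then 700 uM CuSO4 induction for 20 h at ambient temperature; inhibition read as reduced luminescence.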
IL1B secr inh: inhibitors of inflammasome signaling (IL-1 beta secretion) | THP-1 LPS/ATP IL-1B secretion, AlphaLISA, 16 h; stronger effect = lower value | activity change, % at 57.5 µM | hit rate 4.7% among 360,000 | AID 743279; in the data active = activity change below about -50%; inconclusive = mostly about -30% to -49%
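Secreted IL-1B measured by AlphaLISA bead assay after 16 h compound exposure of THP-1 cells; compounds (final up to 57.5 uM) added 1 h before LPS (250 ng/mL) and ATP (1.25 mM) stimulation; lower signal means less secretion.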
Hits are given with their value; - = inactive; ? = inconclusive; . = no result given; [ ] = another dose, or the depositor's remark. A selection: hits, their analogues and other compounds. The true share with any hit is near 21%. Unless noted, calls come from the whole dose curve; as a rule, active = well fitted curve in the direction sought with a large enough effect; inconclusive = small, poorly fitted or top-dose-only effect, or another doubt; inactive = no such curve, though single readings can be large; an effect the other way counts as inactive or inconclusive.

SMILES	VP16 counter	ELG1 repair inh	TDP1 cell noCPT	TDP1 cell CPT	RORg inh	IL1B secr inh
O=c1cc(-c2c(F)c(F)c(F)c(F)c2F)oc2c(F)c(F)c(F)c(F)c12	3.16µM	?	.	.	2.51µM	.
COCCn1c(=O)c(CCc2ccccc2)nc2cnc(OCc3ccccc3)nc21	-	.	?	?	-	.
O=c1[nH]c(=O)n(Cc2ccco2)c2c1C(C(F)(F)F)(C(F)(F)F)N=C(CCc1ccccc1)N2	-	?	?	18µM	?	?
O=C(Nc1cc(S(=O)(=O)N2CCOCC2)ccc1Cl)c1cc([N+](=O)[O-])ccc1Cl	.	?	15µM	?	.	-97
O=C(COC(=O)CNS(=O)(=O)c1ccc(Br)cc1Cl)NCCc1ccccc1	-	-	-	-	-	-
COc1ccc(C(=O)Nc2ccc(Nc3ccccc3)cc2)cc1Br	.	.	?	?	.	-
O=C(Cc1ccccc1)NNC(=O)Nc1ccc(Cl)c(Cl)c1	-	-	21µM	16µM	-	-
CCOC(=O)C1=C[C@@H](C(C)C)N(S(=O)(=O)c2ccc(C)cc2)[C@H]1c1ccc(C(C)C)cc1	.	.	18µM	?	.	-
COC(=O)c1ccc(NC(=O)CNC(=O)C2CCCCC2)cc1	-	-	-	-	-	-
CCN(Cc1ccccc1)C(=O)c1ccc2c(=O)n3c(nc2c1)CCC3	.	-	?	-	.	-
O=C(CCc1ccccc1)NCCc1csc(-c2cccc(F)c2)n1	.	.	18µM	?	.	.
COc1ccc(OC)c(NS(=O)(=O)c2ccc3c(c2)C(C)(C)C(=O)N3C)c1	-	-	?	-	-	-
COC(=O)CC1(C(=O)OC)Nc2cc(Cl)c(Cl)cc2S(=O)(=O)N1O (stereo unspecified)	.	.	-	-	.	-
O=C(CSc1c2c(nc3ccc(Cl)cc13)CCCC2)N1CCN(c2cccc(Cl)c2)CC1	.	.	?	16.4µM	.	.
CCc1ccc(C2CC(c3ccccc3)Nc3nc(N)nn32)cc1 (stereo unspecified)	-	-	-	-	-	-
CCC(C)Nc1nc(-c2ccc3c(c2)NC(=O)CO3)cs1 (stereo unspecified)	-	?	?	23µM	-	-
CC1=CC(=O)C2C(C)(C)CCC[C@@]2(C)[C@@]1(O)CCc1ccoc1 (stereo partly specified)	-	.	?	?	-	.
Cc1ccc(S(=O)(=O)N2CCOCC2)cc1C(=O)NCCCN1CCCC1=O	.	.	-	-	.	-
COc1cccc(CSc2nc3n(n2)C(c2cccc(F)c2)C(C(=O)Nc2ccccc2C)=C(C)N3)c1 (stereo unspecified)	.	.	-	-	.	.
COc1cc(OC)c(OC)cc1/C=C/C(=O)c1ccc(NS(=O)(=O)c2ccc(C)cc2)cc1	-	15µM	?	?	?	-60
Cc1ccc2c(CN(C)Cc3cccc(Cl)c3)cc(=O)oc2c1C	-	?	29.1µM	?	-	-
O=S1(=O)N=C(N2CCCC2)c2ccccc21	-	-	-	-	-	-
O=C(CSCc1ccccc1Cl)NNC(=S)Nc1ccccc1	-	-	?	-	16µM	-
O=C1NC[C@@H](c2ccccc2)OC(=O)[C@H](Cc2ccc(F)cc2)C/C=C\C[C@H]1CC(=O)N(CCO)Cc1ccccc1	.	20.6µM	16.4µM	20.6µM	.	?
COc1ccc(C2CC(c3ccc4ccccc4c3)=NN2C(=O)COC(=O)C2CCC(=O)N2)cc1 (stereo unspecified)	-	?	?	16µM	-	-69
SMILES	VP16 counter	ELG1 repair inh	TDP1 cell noCPT	TDP1 cell CPT	RORg inh	IL1B secr inh
Brc1ccc(C=C2C=c3ccccc3=C2)cc1	.	.	-	-	.	.
COc1ccc(C2=Nc3ccccc3N(C(=O)c3ccc4c(c3)OCO4)C2C(=O)Nc2c(C)cccc2C)cc1 (stereo unspecified)	.	.	?	?	.	-
CCc1cccc(NC(=O)c2ccc(CNc3c(N4CCCC4)c(=O)c3=O)cc2)c1	-	-	?	?	-	-
CN(C)S(=O)(=O)n1cc(/C=C(\NC(=O)c2ccccc2)C(=O)N2CCCCC2)c2ccccc21	.	.	18µM	23µM	.	-
CC(C)CC(=O)NC(C)C(c1cccs1)N1CCOCC1 (stereo unspecified)	-	-	-	-	-	-
CCN(CC)S(=O)(=O)c1ccc(N2CCOCC2)c(NC(=O)c2cc([N+](=O)[O-])ccc2Cl)c1	-	?	-	-	-	-
CCOc1ccc(NC(=O)N(C2CCCCCC2)C2CCN(C(C)=O)CC2)cc1	-	-	-	-	-	-
c1ccc(-c2ccc(C3=Nn4c(Cn5nnc6ccccc65)nnc4SC3)cc2)cc1	-	?	?	23µM	?	-57
O=C(N/N=C/C1CC=CCC1)c1cc2ccccc2cc1O (stereo unspecified)	?	-	-	-	10µM	-
COc1ccc(OC)c(NC(=O)c2c(NCc3cccs3)sc3c2CCCCC3)c1	.	.	?	23µM	.	.
CCOc1ccccc1N(CC(=O)OC)S(=O)(=O)c1ccccc1	-	-	-	-	-	-
O=C(NCc1ccco1)C1CCCN(S(=O)(=O)c2ccc(Cl)cc2)C1 (stereo unspecified)	-	?	?	?	-	-
Cc1ccc(C)c(CN2C(=O)c3ccccc3S(=O)c3ccc(C(=O)N4CCC(C)CC4)cc32)c1 (stereo unspecified)	.	.	23.1µM	?	.	.
O=C(NCc1ccccc1)C(=O)Nc1c2c(nn1-c1ccc(F)cc1)CSC2	.	.	16.4µM	?	.	.
C=CC[C@@H](CC(=O)OC(C)(C)C)C(=O)OC[C@@H]1CCCN1C(=O)[C@H](CC=C)CC(=O)NCCO	.	-	-	-	.	-
COc1ccc(N2CC(NC(=O)/C=C\c3ccc(OC)c(OC)c3)CC2=O)cc1 (stereo unspecified)	.	.	-	-	.	.
COc1ccc(NC(=O)c2cccc(NC3=NC4CS(=O)(=O)CC4S3)c2)cc1Cl (stereo unspecified)	-	-	-	-	-	-
COc1ccc(C)cc1NC(=O)CN(c1ccc(F)cc1)S(C)(=O)=O	-	-	-	-	-	-
Cc1nc(C(F)(F)F)ccc1C(=O)N1CCC(C)(C(=O)O)C1 (stereo unspecified)	.	.	-	-	.	-
CCNC(=O)NCc1cccc(Cl)c1	-	.	-	-	-	.
CCN(C(=O)c1cc2c(Cl)nc3ccc(C)cc3c2s1)c1cc(OC)ccc1OC	.	.	15µM	?	.	.
O=C(c1cccc(F)c1)N1CCN(C(=O)c2cc(-c3ccc(Cl)cc3Cl)on2)CC1	-	?	18.4µM	?	-	.
COc1cc(NC(=S)Nc2ccccn2)c(OC)cc1Cl	7.1µM	-	?	-	1.3µM	-
